# PfHsp90 set2: growth inhibition of yeast expressing Plasmodium Hsp90. S. cerevisiae expressing PfHsp90, BacTiter-Glo ATP, 48 h; yeast lacking PDR1 and PDR3 efflux regulators. inhibition, % at 9.4 µM. 0.32% of 310,000 active. AID 504621;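 active = every replicate shows inhibition above about 80%, whatever the replicate mean, limit read from the data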;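 note: 0% = DMSO neutral controls and 100% = 20 µM radicicol positive controls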
# TIM10 inh: growth inhibitors of TIM10 yeast strain; 1.4% of 330,000 active; S. cerevisiae TIM10 strain growth, BacTiter-Glo luminescence, 24 h; inhibition, % at 10 µM;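 active = inhibition of 40% or more at the single tested concentration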;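 note: wild-type TIM10 isogenic control strain grown at permissive 25 °C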
# tim23-1 inh: growth inhibitors of tim23-1 mutant yeast | AID 463212 | S. cerevisiae tim23-1 growth, BacTiter-Glo luminescence, 24 h | 1.3% of 330,000 active | inhibition, % at 20 µM;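 active = growth inhibition of the mutant yeast at or above 50%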;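 note: temperature-sensitive mutant grown at 25 °C; plate controls were DMSO-treated mutant yeast for no effect and medium wells lacking yeast for full effect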
# NLRP3 yeast inh: inhibitors of NALP3 inflammasome in yeast | Yeast reconstituted NLRP3/ASC/caspase-1, beta-gal luminescence, 24 h | inhibition, % at 10 µM | 0.39% of 330,000 active | AID 2825;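 active = inhibition of 50% or more; inactive = inhibition below 50%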;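 note: plate controls were induced DMSO wells for no effect and uninduced yeast grown without galactose for full effect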
# tim10-1 inh: growth inhibitors of tim10-1 mutant yeast. S. cerevisiae tim10-1 ts strain growth, BacTiter-Glo, 24 h. inhibition, % at 20 µM. 2.2% of 330,000 active;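 active = inhibition of at least 40%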;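 note: mutant grown at 25 °C; 0% = DMSO wells with yeast and 100% = wells holding no yeast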
# NALP1 yeast inh: NALP1 inhibition. S. cerevisiae NALP1/ASC/caspase-1 growth, X-gal OD620, 72 h. inhibition, % at 10 µM. 0.61% of 280,000 active. AID 2071; in the data active = inhibition mostly above about 24%, no sharp cut-off; inactive = mostly below about 32%
# NALP3 confirm: confirmation of NALP3 inhibitors in yeast. shares compounds with NLRP3 yeast inh. yeast expressing human NALP3, luminescence. inhibition, % at 10 µM. 81% of 1,300 active. AID 435006; in the data active = inhibition above about 48%
# Casp1 ASC ctr: counter-screen for NALP3 inhibitors: yeast caspase-1-ASC; inhibition, % at 10 µM; 66% of 1,000 active; yeast expressing Caspase-1-ASC, luminescence counter screen; shares compounds with NLRP3 yeast inh
# NALP3 retest: confirmation retest of NALP3 inhibitors in yeast | shares compounds with NLRP3 yeast inh | inhibition, % at 10 µM | AID 488794 | yeast expressing human NALP3, luminescence read-out | 53% of 1,000 active
# tim10-1 conf: tim10-1 yeast growth inhibition, confirmed. shares compounds with tim10-1 inh. 56% of 7,400 active. inhibition, % at 20 µM. S. cerevisiae tim10-1 ts strain growth, BacTiter-Glo, 24 h;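 active = inhibition of yeast growth at or above a set limit in either of two repeat tests at 20 µM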;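 note: tim10-1 mutant grown at permissive 25 °C to find synthetic lethal compounds; 0% = DMSO yeast wells and 100% = medium wells without yeast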
# tim10 confirm: confirmation of TIM10 yeast growth inhibitors. shares compounds with TIM10 inh. S. cerevisiae tim10 strain growth, BacTiter-Glo luminescence, 24 h. inhibition, % at 10 µM. 63% of 4,600 active. AID 463215;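 active = inhibition of yeast growth at or above a set limit in either of two replicates at 10 µM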;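 note: this counterscreen used the strain with wild-type TIM10; 0% = yeast with DMSO and 100% = medium wells lacking yeast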
# An asterisk follows results filed as active; . = not tested or not shown. Sampled rows, rich in hits. Any-hit rate of the full collection: about 4.1%. Cut-off read from the data, not from the text of the source, unless noted: active = inhibition above about 50%; inactive = the rest.
SMILES,PfHsp90 set2,TIM10 inh,tim23-1 inh,NLRP3 yeast inh,tim10-1 inh,NALP1 yeast inh,NALP3 confirm,Casp1 ASC ctr,NALP3 retest,tim10 confirm,others
CCCCn1cnc2c(sc3nc4c(cc32)CSC(C)(C)C4)c1=O,11,15,13,11,23,31,.,.,.,.,
O=C(Nc1cccc(S(=O)(=O)N2CCCCC2)c1)c1ccc2ccccc2n1,-37,41*,25,-104,44*,-16,-58,.,.,5,tim10-1 conf=21
NNc1ccc2c(C(F)(F)F)cc(C(F)(F)F)nc2n1,-30,18,24,5,25,8,.,.,.,.,
CC(=O)c1cccc(NC(=O)CN(C)S(=O)(=O)c2ccc3c(c2)CC(C)N3C(C)=O)c1 (stereo not drawn),25,-12,-1,4,18,-1,.,.,.,.,
CC1CN(C(=O)c2ccc(NS(=O)(=O)c3ccc(C(C)(C)C)cc3)cc2)CC(C)O1 (stereo not drawn),12,6,8,18,5,7,.,.,.,.,
Cc1ccccc1N1CCN(C2CCCN(C(=O)CCC3(C)CC3)C2)CC1 (stereo not drawn),-2,-1,15,13,17,-69,.,.,.,.,
O=C(Nc1cccc(F)c1)c1ccc2c(c1)OCO2,5,50*,42,65*,19,-3,65*,68*,62*,6,
N#C/C(=C/c1cccs1)c1nc2ccccc2[nH]1,31,50*,34,80*,-5,63,70*,84*,88*,-35,
O=C1C=C(c2ccccc2)OC2(CCCC2)O1,15,-2,17,-2,-1,.,.,.,.,.,
O=C(Nc1cccc(Cl)c1)c1ccc2ncsc2c1,13,50*,31,67*,25,23,86*,81*,76*,45*,
O=C(Nc1ccc(F)cc1)c1ccc2c(=O)n3c(nc2c1)CCCCC3,28,11,14,29,-9,0,.,.,.,.,
Cc1cc(O)cc2c(=O)c3ccccc3sc12,-10,60*,21,79*,36,7,92*,54*,63*,55*,
CCOc1ccc(S(=O)(=O)N2CCC(C(=O)NC3CCCC3)CC2)cc1,5,11,13,11,19,0,.,.,.,.,
CC(=O)Nc1ccc2c(COC(=O)[C@@H](NS(=O)(=O)c3ccc(C)cc3)C(C)C)cc(=O)oc2c1,0,-3,0,13,-5,.,.,.,.,.,
Cc1ccc2c(c1)C(c1ccccc1)N(C(=O)CC(C)C)CC(=O)N2 (stereo not drawn),23,24,27,-11,38,12,.,.,.,.,
CCCCOc1ccc(CSCCNC(=S)Nc2ccccc2)cc1,-21,42*,34,54*,33,6,60*,62*,34,0,
CC(C)CCOc1cccc(OCC(=O)Nc2ccncc2)c1,103*,56*,37,66*,17,36,78*,86*,60*,50*,
C(=N\Nc1nc2ccccc2s1)/c1ccco1,2,8,42,15,16,-1,.,.,.,.,
CN1/C(=C/C(=O)c2cccs2)Sc2ccccc21,.,73*,42,78*,22,-2,81*,97*,93*,61*,
NNC(=O)c1ccc2nc(-c3ccc(Br)cc3)cn2c1,55,40*,-52,53*,-48,39*,70*,.,.,30,
CCn1c2ccccc2c2cc(/C=N/n3cn[nH]c3=S)ccc21,4,48*,37,68*,51*,7,74*,82*,63*,49*,tim10-1 conf=35*
O=C(Cc1cnn(-c2ccccc2)c1)c1ccc(O)c(O)c1O,3,11,29,13,29,-2,.,.,.,.,
Cc1nc2ccc(NC(=O)c3cccs3)cc2s1,15,46*,48,65*,18,-4,77*,62*,71*,27,
CCCCCCCCCCCCCCCC[n+]1ccc(C(N)=O)cc1,104*,48*,42,53*,-12,96*,-10,.,.,-7,
Cn1ccc2cc(-c3csc(N4CCC(C(N)=O)CC4)n3)ccc21,.,1,3,8,-6,.,.,.,.,.,
SMILES,PfHsp90 set2,TIM10 inh,tim23-1 inh,NLRP3 yeast inh,tim10-1 inh,NALP1 yeast inh,NALP3 confirm,Casp1 ASC ctr,NALP3 retest,tim10 confirm,others
COc1ccc(-n2cnc3cc(NC(=O)c4ccco4)ccc32)cc1,6,66*,29,58*,29,-7,80*,62*,70*,54*,
CC1(C)N=C(SCC(=O)Nc2ccc(Cl)cc2)C(c2ccccc2)=N1,.,20,11,22,34,9,.,.,.,.,
O=C(/C=C/c1cccc(Cl)c1)c1nc2ccccc2[nH]1,65,58*,15,92*,50*,10,85*,99*,93*,63*,tim10-1 conf=41*
O=c1c2sc(-c3ccccc3)cc2nc2n1CCC2,67,78*,50,55*,64*,-91,49,45,30,73*,tim10-1 conf=65*
O=C(CCS(=O)(=O)c1ccccc1)N(CCCN1CCOCC1)c1nc2c(F)cccc2s1,10,66*,-41,57*,34,.,72*,43,53*,70*,
Cc1ccc(S(=O)(=O)N2CCN(C(=O)c3ccc4ccccc4n3)CC2)c(C)c1,-24,9,45,9,22,.,.,.,.,.,
Cc1ccc(N2C(=O)CC(SCC(=O)Nc3ccc(S(N)(=O)=O)cc3)C2=O)cc1 (stereo not drawn),4,1,24,29,29,-5,.,.,.,.,
CCN(CC)C1CCN(C(=O)CCn2nnnc2CN2CCOCC2)C1 (stereo not drawn),15,5,12,5,6,-3,.,.,.,.,
O=C(Nc1cccc(S(=O)(=O)N2CCCC2)c1)c1ccc2ccccc2n1,-137,43*,-2,-128,47*,15,-12,.,.,39*,tim10-1 conf=36*
COc1cc(C(=O)O/N=C(\N)c2cccc([N+](=O)[O-])c2)cc(OC)c1OC,-12,11,10,6,4,.,.,.,.,.,
O=C(Nc1ccc2oc(-c3ccncc3)nc2c1)c1cccs1,30,53*,40,59*,-6,7,84*,66*,66*,51*,
O=C(N/N=C/c1cccs1)c1ccc2ccccc2c1,16,47*,44,66*,10,8,81*,68*,66*,27,
Cn1c(/C=C/N(Cc2ccccc2)c2ccccc2)c([N+](=O)[O-])c(=O)n(C)c1=O,-12,13,15,-117,22,-25,-22,.,.,.,
Cc1ccc(C(=O)Cn2cnc3ccccc3c2=O)cc1C,14,53*,33,63*,-6,9,78*,55*,54*,34*,
